KCC2 mod – modulators of human KCC2 chloride dependent transport; KCC2 cells, thallium flux FluoZin-2 fluorescence; AID 1456; B-score of Tl+ flux slope (higher = more flux/activation; lower = inhibition) at 10 µM; Q9H2X9; actives 2.2% (n = 190,000);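 active = thallium flux slope and its plate-corrected score both differing from the plate sample mean at a set confidence after two filtering rounds, in either direction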;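 note: slope of fluorescence scaled to starting intensity during 10 to 20 s after thallium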
Target sequence (Q9H2X9 whole entry, looked up): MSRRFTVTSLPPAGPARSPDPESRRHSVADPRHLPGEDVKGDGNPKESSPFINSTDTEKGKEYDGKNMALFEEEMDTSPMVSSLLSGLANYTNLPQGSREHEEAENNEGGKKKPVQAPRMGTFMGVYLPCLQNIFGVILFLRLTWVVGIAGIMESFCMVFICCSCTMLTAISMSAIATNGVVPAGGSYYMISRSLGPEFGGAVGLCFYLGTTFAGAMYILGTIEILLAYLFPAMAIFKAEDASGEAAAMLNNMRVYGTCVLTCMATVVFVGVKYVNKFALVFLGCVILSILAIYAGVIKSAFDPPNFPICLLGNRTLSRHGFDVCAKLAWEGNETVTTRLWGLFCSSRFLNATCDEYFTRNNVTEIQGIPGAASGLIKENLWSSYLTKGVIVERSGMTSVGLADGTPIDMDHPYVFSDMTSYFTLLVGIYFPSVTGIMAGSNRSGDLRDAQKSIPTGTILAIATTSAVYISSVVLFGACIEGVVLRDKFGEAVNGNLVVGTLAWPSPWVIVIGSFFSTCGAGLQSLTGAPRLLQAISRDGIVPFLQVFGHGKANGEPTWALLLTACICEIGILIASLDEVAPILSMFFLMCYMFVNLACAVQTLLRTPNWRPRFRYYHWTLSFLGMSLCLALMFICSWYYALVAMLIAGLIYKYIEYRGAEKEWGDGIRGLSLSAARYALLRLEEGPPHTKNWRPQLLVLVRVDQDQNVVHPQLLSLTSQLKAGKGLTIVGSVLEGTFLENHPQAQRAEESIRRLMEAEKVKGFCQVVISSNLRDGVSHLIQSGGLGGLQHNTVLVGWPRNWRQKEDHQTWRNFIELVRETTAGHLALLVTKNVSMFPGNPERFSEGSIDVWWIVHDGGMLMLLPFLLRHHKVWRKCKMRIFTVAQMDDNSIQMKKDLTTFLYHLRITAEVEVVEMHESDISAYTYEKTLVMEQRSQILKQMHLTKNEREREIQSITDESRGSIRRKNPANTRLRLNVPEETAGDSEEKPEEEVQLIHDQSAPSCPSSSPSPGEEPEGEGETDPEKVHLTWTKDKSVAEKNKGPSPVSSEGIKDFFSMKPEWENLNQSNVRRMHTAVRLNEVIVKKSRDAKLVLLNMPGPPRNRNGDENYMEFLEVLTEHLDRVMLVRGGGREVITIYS
Cardio protect – protects H9c2 cardiomyocytes from peroxide injury | H2O2 injury protection, ATPLite, 2 h | protection from H2O2 cell death, % at 20 µM | actives 0.63% (n = 360,000);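 active = compounds giving at least 50% protection of heart cells from peroxide-induced death in the single-dose screen, raw or plate-pattern-corrected value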;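 note: 0% = DMSO wells with peroxide and 100% = DMSO wells without peroxide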
Efflux pump mplx – inhibitors of Candida antifungal efflux pumps expressed in yeast. S. cerevisiae Candida pump triplex, Nile Red efflux. actives 0.44% (n = 330,000). inhibition, % at 10 µM;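 active = plate passing quality check with inhibition over a set limit, or well fluorescence over plate mean plus 4 SD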;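 note: Nile Red retained in pooled yeast measured as flow cytometry median fluorescence; 0% = buffer negative control and 100% = Enniatin B positive control; higher means more Nile Red kept so more efflux inhibition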
PHOSPHO1 inh – PHOSPHO1 (human) inhibition. recombinant PHOSPHO1, absorbance phosphatase assay. inhibition, % at 13.3 µM. actives 1.1% (n = 290,000); in the data active = inhibition above about 60%
Calb FLC – affects C. albicans growth with fluconazole. C. albicans CaCi-2 (fluconazole-resistant clinical isolate) + fluconazole, Alamar Blue growth, 48 h. growth inhibition, % (test concentration not listed). actives 0.57% (n = 300,000);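 active = growth inhibition above about 58% in most replicates, limit read from the data, passing the limit was not always enough; inconclusive = exactly half the replicates above a set limit; inactive = most replicates below a set limit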;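 note: all wells also contain fluconazole at 8 µg/ml as a sub-toxic cotreatment; 0% = median of DMSO wells and 100% = median of geldanamycin control wells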
The depositor's hits bear a star; ? = inconclusive; . = not tested or not shown. An excerpt weighted towards active compounds, which were near 3.3% of everything screened.

SMILES | KCC2 mod | Cardio protect | Efflux pump mplx | PHOSPHO1 inh | Calb FLC
O=C(Cc1cccc2ccccc12)Nc1ccccc1 | . | -5 | 1 | . | -2
O=C1/C(=C\c2cc(Br)cc(Br)c2O)SC(=S)N1Cc1ccccc1 | . | -21 | 1.5* | 2 | 1
CC1CC1C(=O)Nc1nc(-c2ccccn2)cs1 (configuration not stated) | 0.027 | 15 | 0 | 78* | -3
Cc1cccc(N2CC(C(=O)NCCC3=CCCCC3)CC2=O)c1C (configuration not stated) | . | -1 | 0 | . | 1
Cc1sc2nc(C(C)C)nc(SCC(=O)NCc3ccco3)c2c1C | 33* | 8 | 0 | 39 | 3
CCCn1c(=S)[nH]c2cc(C(=O)N3CCN(c4ccc(F)cc4)CC3)ccc2c1=O | . | 4 | . | . | .
COc1ccc(C2C(C(=O)OCC(=O)N3CCCCC3)CCC(=O)N2c2ccc(OC)cc2)cc1 (configuration not stated) | . | 10 | 0 | 68* | 20
Cc1ccc(S(=O)(=O)/N=C/c2cc(Br)ccc2O)cc1 | 0.22 | 54* | 0 | 38 | 6
COCCNC(=O)CCc1nnc2ccc(N3CCC(C)CC3)nn12 | . | -2 | 0 | 34 | -8
COC(=O)c1c[nH]c2c1-c1cc(C(=O)OCc3ccccc3)n(S(=O)(=O)c3ccc(C)cc3)c1C(=O)C2=O | . | -20 | . | . | .
CSc1ccccc1C(=O)OCC(=O)Nc1ccc(N2CCOCC2)cc1 | . | 3 | 0 | . | .
CC(OC(=O)C1=Cc2ccccc2OC1)C(=O)NCc1ccco1 (configuration not stated) | -2.3 | 0 | 0 | 17 | -33
CCOc1ccc2nc(N3CCC(C(=O)NC4CCCCC4)CC3)sc2c1 | . | -19 | 0 | 65* | -24
O=C(Nc1nc(-c2ccccn2)cs1)c1ccccc1-n1cnnn1 | -0.56 | 63* | 0 | -62 | -13
O=C(CN1C(=O)NC2(CCCCCCC2)C1=O)NC1CCCc2ccccc21 (configuration not stated) | -1.1 | 1 | 0 | 173* | -6
COc1ccc(C(=O)NCc2nnc(SCC(=O)NCc3ccco3)o2)cc1OC | . | 3 | 0 | 17 | 24
CCOC(=O)Cc1csc(NC(=S)NC(=O)c2ccc(C)cc2)n1 | 55* | -11 | 0 | -1 | 4
O=c1[nH]n(CC2COC3(CCCCC3)O2)c(=O)c2ccccc12 (configuration not stated) | 0.23 | 52* | 0 | 23 | 3
O=C(NNC(=O)c1ccccc1O)c1ccc(S(=O)(=O)Nc2ccccc2)cc1 | . | 58* | 0 | . | -3
CCOC(=O)C1CCN(S(=O)(=O)c2cccc(-c3cn4cc(Cl)ccc4n3)c2)CC1 | 0.12 | -20 | 0 | 97* | -18
CCOC(=O)Cn1c2c(c(=N)c3c1CCC3)CCC2 | . | 2 | 0 | -2 | 11
O=C(O)Cc1ccc(S(=O)(=O)N2CCCC2)s1 | . | -3 | 0 | . | .
O=C(COc1ccc(F)cc1)N1CCC(Cc2ccccc2)CC1 | . | -7 | 0 | 24 | 8
Cc1ccc(NC(=O)C2CCN(S(=O)(=O)c3cccs3)CC2)c(O)c1 | . | -8 | 0 | 62* | 12
COc1cc(-c2cnc3c(NC=O)cc(-c4ccsc4)cn23)cc(OC)c1OC | . | 56* | . | . | .
SMILES | KCC2 mod | Cardio protect | Efflux pump mplx | PHOSPHO1 inh | Calb FLC
CN(c1ccccc1)S(=O)(=O)c1cccc(NC(=O)c2ccc3ncsc3c2)c1 | . | 2 | 0 | 15 | 3
CCOc1ccccc1Nc1nnc(SCc2nnc(-c3cc(OC)c(OC)c(OC)c3)o2)s1 | -0.36 | 68* | 1 | -14 | 1
Cn1c(C(=O)NCCCN2CCN(c3ccccc3F)CC2)cc2c(=O)[nH]c3ccccc3c21 | -1.3 | 20 | 0 | 11 | -31
O=C(NCCc1ccccc1)C1CCCN(c2ncnc3c2nc2n3CCCCC2)C1 (configuration not stated) | . | 4 | 0 | 56 | -3
CC(C)[C@H](NC(=O)c1ccccc1)C(=O)Nc1ccc2c(c1)OCO2 | . | -2 | 0 | . | .
CC1(C)Cc2c(sc3ncn4c(=S)[nH]nc4c23)CO1 | 0.3 | 2 | 0 | 68* | 6
CCc1ccc(NC(=O)C(=O)NNC(=O)COc2cccc(OC)c2)cc1 | 18* | 18 | 0 | 12 | -2
O=C1CC[C@@]23CCCN2C(=O)CCCC3C1 (some centres not stated) | . | 3 | 1 | . | .
CCOC(=O)C1CCN(C(c2cc3c(C)ccc(C)c3[nH]c2=O)c2nnnn2C2CCCCC2)CC1 (configuration not stated) | . | 57* | 0 | 74* | 24
C[C@@H]1CN([C@H](C)CO)S(=O)(=O)c2ccc(C#Cc3ccccc3F)cc2O[C@H]1CN(C)C(=O)c1ccc2c(c1)OCO2 | . | 106* | . | . | .
COc1cc(C(=S)N2CCOCC2)cc(OC)c1O | 0.74 | 2 | 0 | 42 | 3
O=C(Nc1nc(-c2ccc(S(=O)(=O)N3CCCC3)cc2)cs1)C1COc2ccccc2O1 (configuration not stated) | -0.27 | 66* | 0 | -7 | 18
O=C(CCn1c(=S)[nH]c2ccccc2c1=O)N1CCCCC1 | . | 4 | 0 | 17 | -2
Cc1[nH]n(C(N)=S)c(=O)c1N=Nc1ccccc1C(F)(F)F | . | -4 | 0 | . | -1
CC1CCc2c(sc(NC(=O)c3ccco3)c2C(=O)O)C1 (configuration not stated) | . | -6 | 0 | 28 | 11
Cn1c(=S)n(/N=C/c2ccc3c(c2)OCO3)c2ccccc21 | -0.61 | -4 | 0 | 47 | .
C[C@@H](C(=O)Nc1nc(-c2ccccn2)cs1)N1C(=O)C2CCCCC2C1=O (some centres not stated) | 0.0087 | 95* | 0 | 70* | 1
Cc1cccc(C2CC3(CC(C)(C)NC(=S)N3)Oc3cc(O)ccc32)c1 (configuration not stated) | . | -7 | 0 | 42 | 80*
FC(F)(F)c1cccc(NC(=S)Nc2ccc(Cl)cc2Cl)c1 | 4.5* | -24 | 0 | 2 | 2
COc1cc(N=c2ssnc2Cl)c(OC)cc1Cl | 0.78 | 0 | 0 | 91* | -15
CCOC(=O)CN1NC2(CCCC(C)C2)NC1=S (configuration not stated) | . | 1 | 0 | 91* | -6
COc1ccc(-c2cc(C(=O)Nc3ccccc3N3CCOCC3)c3ccccc3n2)cc1OC | -0.21 | 62* | 0 | 21 | 1
COc1ccc(C)cc1NC(=O)CSc1nc2ccccc2nc1N1CC(C)OC(C)C1 (configuration not stated) | . | -3 | 0 | 44 | 5
O=C(COc1ccc2c(c1)CCC2)NCc1ccc(Cl)cc1 | 0.68 | -7 | 0 | -2 | 29
CCc1ccc(C(=O)CSc2nc(C)cc(=O)[nH]2)cc1 | -0.46 | 10 | 0 | 1 | -2
COCC(C)NC(=O)c1cc2c(ccc3ccccc32)oc1=O (configuration not stated) | . | 0 | 0 | . | -2
